Reference: PubChem BioAssay (NCATS)
Results filed as inconclusive are left out. Values without a mark were called inactive. Calls of active or inactive are those of the source. The call rests on the fitted dose curve; in most records, active means well fitted cell-killing curve with a large enough effect; inconclusive means small, poorly fitted or top-dose-only effect; inactive means no such curve, though single readings can be large or run the other way. Starred links: 1 amine or outer side, 2 acyl side, 3 side chain; linkers in the order of their positions; H or OH if unused. Positions of bridges follow the written chain, without caps; N, C: chain ends. Non-standard residues stand in square brackets, D forms with d. Residues, ends and D or L forms follow the SMILES beside them. Chains are numbered I, II in the order given. Actinocin(9to1) = Cc1c2oc3c(C)ccc(C(=O)[*:1])c3nc-2c(C(=O)[*:2])c(N)c1=O; NMeV = CN[CH](C(=O)O)C(C)C; Sar = CNCC(=O)O

assay: qHTS of pediatric cancer cell lines to identify multiple opportunities for drug repurposing: Confirmatory screen for TC32 cells (AID 1347118); conditions: TC32 Ewing sarcoma cells viability qHTS; series mostly up to 45.9 µM; activity change, negative = cytotoxicity: at the top concentration;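 further: cells exposed to compound for 48 h before the read; nearly all actives have a fitted effect of over 65% in size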
Description: Drug repurposing or repositioning has been offered as a strategy for drug development in oncology programs. This approach has special potential for childhood cancers and other rare or orphan diseases, where the expected return on new drug development has been a disincentive to pharmaceuticals.
In this project we exploit the poly-pharmacology of drugs to discover new indications via phenotypic screening of a panel of 19 well-characterized cell lines derived from solid tumors seen in children and adolescents. The goal is to identify approved drugs with previously unrecognized anticancer properties that has the potential to reveal new mechanisms and biological processes involved in carcinogenesis or drug resistance. We employed a titration-based paradigm (quantitative high-throughput screening or qHTS), where all compounds were tested at multiple concentrations for their effect on cell viability. Concentration-response curves (CRCs) were derived directly from the primary screen, and both potency and efficacy values were used to identify compounds with robust bioactivity profiles. We screened the NIH Chemical Genomics Center (NCGC) Pharmaceutical Collection (NPC) and Mechanism Interrogation Plate (MIPE) small molecule collections of approved and investigational compounds against these cell lines; and measured metabolically active cells after 48 hours of compound treatment as a proxy for cell viability.
Assay Submitter: Nathalia J. Martinez, National Center for Advancing Translational Sciences, National Institutes of Health, Rockville, MD, USA; email: natalia.martinez@nih.gov
[1] Shen, M et al. Quantitative high-throughput phenotypic screening of pediatric cancer cell lines identifies multiple opportunities for drug repurposing. Oncotarget 2017 Dec 19;9(4):4758-4772. PMID 29435139.
The cells were obtained from University of North Carolina (UNC), Pediatric Preclinical Testing Program (PPT), and Coriell Institute (CI).
qHTS cell viability assay:
Cells were assayed in growth media at a density of 500-1,000 cells/well. Five microliters of cells were dispensed into 1,536-well, white, solid-bottom, TC-treated plates (Greiner Bio One) using a multidrop dispenser and incubated at 37 degrees C, 5% CO2, under a humidified atmosphere for 5 hours. Twenty-three nanoliters of compounds and controls (neutral control DMSO or positive control bortezomib at final concentration of 2.3 uM) were subsequently transferred by Kalypsys pintool. For primary screens, the MIPE collection was tested at 11-point dilutions (final concentrations range from 0.78 nM to 46 µM) and the NPC collection at 8-point dilutions (final concentrations range from 0.59 nM to 46 µM). Compounds tested in follow-up screens were assayed at 11-point dilutions. Cells were incubated for 48 hours, followed by addition of 3 uL of CellTiter-Glo (Promega). After a 15min incubation at room temperature, samples were analyzed for luminescence intensity using a ViewLux High-throughput CCD imager equipped with clear filters.
On the % scale 0 is the no-effect control and ±100 the full control effect; potency means the concentration at half of the fitted maximal effect.

SMILES | Potency | activity change, negative = cytotoxicity
Nc1ncn([C@@H]2O[C@H](CO)[C@@H](O)[C@@H]2O)c(=O)n1 | 4650 nM (active) | –
COC1=C2C[C@@H](C)C[C@H](OC)[C@@H](O)[C@@H](C)C=C(C)[C@H](OC(N)=O)[C@@H](OC)C=CC=C(C)C(=O)NC(=CC1=O)C2=O | 928 nM (active) | –
COc1cc(O)c2c(c1)C1OC1C[C@H](O)[C@H](O)C(=O)C=CC[C@H](C)OC2=O (stereo not given in full) | 9270 nM (active) | –
Cn1c(Nc2ccc(C(F)(F)F)cc2)nc2cc(Oc3ccnc(-c4ncc(C(F)(F)F)[nH]4)c3)ccc21 | 928 nM (active) | –
CC(C)NC[C@@H](C(=O)N1CCN(c2ncnc3c2[C@H](C)C[C@H]3O)CC1)c1ccc(Cl)cc1 | 4140 nM (active) | –
O=C(NCc1ccccc1)[C@H](Cc1ccccc1)NC(=O)[C@@H]1O[C@@H]1C(=O)NCCc1ccc(O)cc1 | 165 nM (active) | –
COc1cccc2c1C(=O)c1c(O)c3c(c(O)c1C2=O)C[C@@](O)(C(=O)CO)C[C@@H]3O[C@H]1C[C@H](N)[C@H](OC2CCCCO2)[C@H](C)O1 (stereo not given in full) | 465 nM (active) | –
CN(C)c1ccc(C(=O)NCCCCCCC(=O)NO)cc1 | 1650 nM (active) | –
Cc1[nH]c(C=C2C(=O)Nc3ccccc32)c(C)c1CCC(=O)O | – | 9.98%
O=C(NC1CC1)c1cccc(-c2ccc3c(NC(=O)C4CC4)n[nH]c3c2)c1 | 5850 nM (active) | –
CC1(C)O[C@@H]2C[C@H]3[C@@H]4CCC5=CC(=O)C=C[C@]5(C)[C@@H]4[C@@H](O)C[C@]3(C)[C@]2(C(=O)CO)O1 | – | 13.6%
CS(=O)(=O)N1CCc2c(-c3cnc(N)nc3)nc(N3CCOCC3)nc21 | 1850 nM (active) | –
CCC(C(=O)O)C1CCC(C)C(C(C)C(O)C(C)C(=O)C(CC)C2OC3(C=CC(O)[C@@]4(CC[C@](C)(C5CC[C@@](O)(CC)C(C)O5)O4)O3)C(C)CC2C)O1 (stereo not given in full) | – | -91.8%
COc1cccc2c1C(=O)c1c(O)c3c(c(O)c1C2=O)C[C@@](O)(C(C)=O)C[C@H]3O[C@H]1C[C@H](N)[C@H](O)[C@H](C)O1 | 117 nM (active) | –
CC(=O)NCC(=O)N1[C@H]2CC[C@H]1c1cc(Nc3ncc(C(F)(F)F)c(NC4CCC4)n3)ccc12 | 46.5 nM (active) | –
CC(=O)O[C@@]12CO[C@H]1C[C@H](O)[C@@]1(C)C(=O)[C@H](O)C3=C(C)[C@@H](OC(=O)C(O)[C@@H](NC(=O)OC(C)(C)C)c4ccccc4)C[C@@](O)([C@@H](OC(=O)c4ccccc4)[C@@H]21)C3(C)C (stereo not given in full) | 5.9 nM (active) | –
O=C(O)C[C@H](O)C[C@H](O)C=Cc1c(C2CC2)nc2ccccc2c1-c1ccc(F)cc1 | 2930 nM (active) | –
CCS(=O)(=O)Nc1ccc2[nH]c(O)c(C(=Nc3ccc(CN4CCCCC4)cc3)c3ccccc3)c2c1 | 41.4 nM (active) | –
Oc1cc(-c2nc(-c3ccccc3)[nH]c2-c2ccncc2)ccc1Cl | 7370 nM (active) | –
C=CCNC1=C2C[C@@H](C)C[C@H](OC)[C@@H](O)[C@@H](C)C=C(C)[C@H](OC(N)=O)[C@@H](OC)C=CC=C(C)C(=O)NC(=CC1=O)C2=O | 522 nM (active) | –

SMILES | Potency | activity change, negative = cytotoxicity
CCOC(=O)C1=C(C)NC(=S)NC1c1cccc(O)c1 (stereo not given) | 3690 nM (active) | –
CNC(=O)Nc1ccc(-c2nc(N3CC4CCC(C3)O4)c3cnn(C4CCC5(CC4)OCCO5)c3n2)cc1 | 369 nM (active) | –
Cc1c2oc3c(C)ccc(C(=O)NC4C(=O)NC(C(C)C)C(=O)N5CCCC5C(=O)N(C)CC(=O)N(C)C(C(C)C)C(=O)OC4C)c3nc-2c(C(=O)NC2C(=O)NC(C(C)C)C(=O)N3CCCC3C(=O)N(C)CC(=O)N(C)C(C(C)C)C(=O)OC2C)c(N)c1=O (stereo not given) (I: TVP[Sar][NMeV] / II: TVP[Sar][NMeV]; ester I:1-I:C, II:1-II:C; linker I:N-II:N via Actinocin(9to1); configuration not given here) | 16.5 nM (active) | –
CO[C@@H]1[C@@H](O)[C@H](O)[C@@H](n2c3c(Cl)cccc3c3c4c(c5c6cccc(Cl)c6[nH]c5c32)C(=O)NC4=O)O[C@@H]1CO | 737 nM (active) | –
Cc1nc(NC(=O)N2CCC[C@@H]2C(N)=O)sc1-c1ccnc(C(C)(C)C(F)(F)F)c1 | 5220 nM (active) | –
COc1cc([C@@H]2c3cc4c(cc3[C@H](O)[C@H]3COC(=O)[C@@H]23)OCO4)cc(OC)c1OC | 465 nM (active) | –
CC(C)C[C@H](NC(=O)CNC(=O)c1cc(Cl)ccc1Cl)B1OC(=O)CC(CC(=O)O)(C(=O)O)O1 (stereo not given in full) | 465 nM (active) | –
CC(C)N1[N]C(=C2C=c3cc(O)ccc3=N2)c2c(N)ncnc21 | 1170 nM (active) | –
CC(=O)O[C@H]1C[C@@H]2CC[C@H]3[C@H]4C[C@H]([N+]5(C)CCCCC5)[C@@H](OC(C)=O)[C@@]4(C)CC[C@@H]3[C@@]2(C)C[C@H]1N1CCCCC1 | 2330 nM (active) | –
Cc1cnc(Nc2ccc(CN3CCOCC3)cc2)nc1Nc1cccc(S(=O)(=O)NC(C)(C)C)c1 | 3290 nM (active) | –
C#CCC(Cc1cnc2nc(N)nc(N)c2n1)c1ccc(C(=O)N[C@@H](CCC(=O)O)C(=O)O)cc1 (stereo not given in full) | 41.4 nM (active) | –
Cc1cnc(Nc2ccc(N3CCN(C)CC3)cc2)nc1Nc1cccc(S(=O)(=O)NC(C)(C)C)c1 | 2330 nM (active) | –
COc1cc([C@@H]2c3cc4c(cc3[C@@H](O[C@@H]3O[C@@H]5CO[C@@H](c6cccs6)O[C@@H]5[C@H](O)[C@@H]3O)[C@H]3COC(=O)[C@H]23)OCO4)cc(OC)c1O | 131 nM (active) | –
N#Cc1c(NC(=O)c2cccc3ccccc23)sc2c1CCCC2 | 233 nM (active) | –
CC(C=CC(=O)NO)=C[C@@H](C)C(=O)c1ccc(N(C)C)cc1 | 414 nM (active) | –
COc1cc(C[C@@H](CO)[C@H](CO)Cc2ccc(O)c(OC)c2)ccc1O | 9270 nM (active) | –
COC(=O)[C@@H]1[C@H]2C[C@@H]3c4[nH]c5ccccc5c4CCN3C[C@@H]2CC[C@@H]1O | – | -2.71%
C=CC(=O)N1CCc2ccc(-n3c(=O)ccc4cnc5ccc(-c6cnn(C)c6)cc5c43)cc21 | 5220 nM (active) | –
COc1ccc2c(c1OC)C(=O)OC2[C@H]1c2c(cc3c(c2OC)OCO3)CCN1C (stereo not given in full) | 2930 nM (active) | –
O=C(C=CC=Cc1ccc2c(c1)OCO2)N1CCCCC1 | 10400 nM (active) | –
